Screening results deposited in PubChem BioAssay by National Center for Advancing Translational Sciences (NCATS).
Compounds with a hit are over-represented: about 11% of the library has one in this group of screens.
Pf growth 48h: inhibits P. falciparum growth in the first generation, 48 h; P. falciparum luciferase growth in erythrocytes, 48 h; Potency, µM (series often up to 28.7 µM), inactives show top-dose activity change, negative = inhibition, actives largely listed as inhibitors; 310,000 compounds, 5.9% hits; AID 504832; further: on the % scale 0 is the no-effect control and ±100 the full control effect
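Read-out is firefly luciferase luminescence from an integrated reporter in P. falciparum, so falling signal marks reduced parasite growth. Infected erythrocytes were at 2% hematocrit and 0.1% parasitemia (final) in Albumax-supplemented RPMI 1640.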
VACV Venus inh: vaccinia inhibition (Venus reporter); AID 720580; Potency, µM (titrated, usually from 36.5 µM), inactives show top-dose activity change, negative = inhibition, hits mostly inhibitors; Vaccinia virus Venus reporter expression, fluorescence; 330,000 compounds, 0.46% hits; calls by dose curve; tested in A549 cells; further: on the % scale 0 is the no-effect control and ±100 the full control effect; nearly all actives have a fitted effect of over 30% in size
Pf growth 96h: inhibits malaria parasite growth, 96 h. 320,000 compounds, 6.9% hits. P. falciparum luciferase reporter growth, 96 h. AID 504834. Potency, µM (top dose mostly 28.7 µM), without a hit: at the top dose activity change, negative = inhibition, usual class: inhibitors; further: on the % scale 0 is the no-effect control and ±100 the full control effect
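Cell-based qHTS: luciferase-tagged P. falciparum in erythrocytes (2% hematocrit, 0.05% parasitemia final) incubated with compounds for 96 hours, 37 C, 5% CO2; luciferase detection reagent then added and luminescence measured.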
NS1 inh: influenza NS1 inhibition; Potency, µM (top dose mostly 46.1 µM), for the others: at the highest dose activity, positive = more growth; 270,000 compounds, 0.4% hits; AID 2326; calls by dose curve; further: actives are rising curves; nearly all actives have a fitted effect of over 50% in size
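Compounds were scored for reversing the slow growth caused by influenza A NS1 in S. cerevisiae, measured by optical density at 600 nm. Assay medium contained 2% galactose at pH 6.0; NS1-free yeast of the same strain were the positive control.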
VACV mCherry inh: vaccinia inhibition (mCherry reporter). Vaccinia virus mCherry reporter infection, fluorescence. Potency, µM (highest dose often 36.5 µM), for the others: at the top dose activity change, negative = inhibition, actives largely listed as inhibitors. 310,000 compounds, 0.63% hits. AID 720579; calls by dose curve; tested in A549 cells; further: on the % scale 0 is the no-effect control and ±100 the full control effect; nearly all actives have a fitted effect of over 35% in size
HCV inhibitor: inhibitors of hepatitis C virus infection. Huh7.5.1 HCVcc-Cre infection, luciferase reporter, 44 h. Potency, µM (top dose mostly 41.8 µM), for the others: at the top dose activity change, negative = inhibition, hits mostly inhibitors. 340,000 compounds, 3.4% hits; further: on the % scale 0 is the no-effect control and ±100 the full control effect
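HCVcc-Cre virus at an moi near 0.5 was added right after compound to cells cultured 4 h from seeding (1,000 cells/well). Luciferase activity was determined 44 h later, 15 min after substrate addition at RT.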
The depositor's hits bear a star; [ ] = another dose, or the depositor's remark. Unless noted, the call rests on the fitted dose curve; in most records, active means well fitted inhibition curve with a large enough effect; inconclusive means small, poorly fitted or top-dose-only effect, or another doubt; inactive means no such curve, though single readings can be large or run the other way. Potency means the concentration at half of the fitted maximal effect.

Results for COc1ccc(-c2cc3c(=O)n(CC(=O)NCCCN4CCC(N5CCCCC5)CC4)nc(C)n3n2)cc1 ?
Pf growth 48h: inconclusive; Pf growth 96h: 8.3µM*; NS1 inh: -4%; HCV inhibitor: inconclusive

How did O=C(NCCc1ccccc1)C1CCN(S(=O)(=O)c2cccc3nsnc23)CC1 do in these assays?
Pf growth 48h: -6%; VACV Venus inh: -2%; Pf growth 96h: inconclusive; NS1 inh: -1%; VACV mCherry inh: -14%; HCV inhibitor: -5%

How did CCOC(=O)c1ccc2c(c1)nc(C1CCN(S(=O)(=O)c3cccs3)CC1)n2CC do in these assays?
Pf growth 48h: 10µM*; VACV Venus inh: -25%; Pf growth 96h: 8.3µM*; NS1 inh: -40%; VACV mCherry inh: inconclusive; HCV inhibitor: 6.3µM*

Results for O=C(Nc1ccc(NC(=O)c2ccco2)cc1)c1cnccn1 ?
Pf growth 48h: 97%; VACV Venus inh: inconclusive; Pf growth 96h: inconclusive; NS1 inh: -28%; VACV mCherry inh: inconclusive; HCV inhibitor: -10%

How did CC(=O)C1=C(O)C(=O)N(c2ccccn2)C1c1ccc(C)cc1 (configuration not stated) do in these assays?
Pf growth 48h: 4%; VACV Venus inh: -12%; Pf growth 96h: 0.37µM*; NS1 inh: 12%; VACV mCherry inh: -12%; HCV inhibitor: inconclusive

Results for CCOC(=O)C1CCN(Cc2nc3ccccc3c(=O)n2-c2ccc(OCC)cc2)CC1 ?
Pf growth 48h: inconclusive; Pf growth 96h: -54%; NS1 inh: 15%; HCV inhibitor: -7%

What do the screens show for `O=C(Nc1cccc(-c2nc3ncccc3o2)c1)c1cc2ccccc2o1`?
Pf growth 48h: inconclusive; VACV Venus inh: 1%; Pf growth 96h: 35%; NS1 inh: -84%; VACV mCherry inh: -16%; HCV inhibitor: inconclusive

How did CCCCOC(=O)c1ccc(NC(=O)COC(=O)CN2C(=O)NC3(CCCC3)C2=O)cc1 do in these assays?
VACV Venus inh: -17%; VACV mCherry inh: inactive; HCV inhibitor: 20%

How did O=C(Cn1cc(S(=O)(=O)c2ccccc2)c(=O)c2cc3c(cc21)OCO3)Nc1ccc(Cl)cc1 do in these assays?
VACV Venus inh: -6%; VACV mCherry inh: -5%

How did COc1cc([N+](=O)[O-])ccc1NC(=O)Nc1ccc2c(c1)OCCO2 do in these assays?
Pf growth 48h: 31%; VACV Venus inh: -14%; Pf growth 96h: 35%; NS1 inh: 2%; VACV mCherry inh: -16%; HCV inhibitor: 7.1µM*

How did CCOC(=O)C1(C(C)(C)CC)CC(CSc2nc3ccccc3[nH]2)OC1=O (configuration not stated) do in these assays?
Pf growth 48h: 8.3µM*; Pf growth 96h: -22%; NS1 inh: -23%; HCV inhibitor: inconclusive

Results for Cc1ccc(C)c(S(=O)(=O)Nc2cc(SCC(=O)O)c(O)c3ccccc23)c1 ?
Pf growth 48h: inconclusive; VACV Venus inh: -2%; Pf growth 96h: 21%; NS1 inh: -26%; VACV mCherry inh: inactive; HCV inhibitor: inconclusive

What do the screens show for `COc1ccc(C(=O)N/C(=C\c2ccco2)C(=O)NCc2cccnc2)cc1`?
Pf growth 48h: 33%; VACV Venus inh: 2%; Pf growth 96h: 1.2µM*; NS1 inh: 25%; VACV mCherry inh: inactive; HCV inhibitor: 23%

What do the screens show for `CCc1cc(C(=O)N/N=C/c2ccc(O)cc2O)c2ccccc2n1`?
Pf growth 48h: inconclusive; VACV Venus inh: -23%; Pf growth 96h: -8%; NS1 inh: 4%; VACV mCherry inh: 1.1µM*; HCV inhibitor: inconclusive

What do the screens show for `CCOc1ccc(Br)cc1C1=NN(C(C)=O)C(c2ccc([N+](=O)[O-])s2)O1` (configuration not stated)?
Pf growth 48h: 9.3µM*; Pf growth 96h: inconclusive; NS1 inh: -64%; HCV inhibitor: inconclusive

How did Cc1ccc(Cl)cc1N1CCN(C(c2ccc(C#N)cc2)c2nnnn2C2CCCC2)CC1 (configuration not stated) do in these assays?
Pf growth 48h: 2.3µM*; VACV Venus inh: 3%; Pf growth 96h: 2%; NS1 inh: 1%; VACV mCherry inh: 5%; HCV inhibitor: 8%

How did Cc1ccc(C2(c3ccccc3)NC(=O)N(CC(=O)N3CC(=O)Nc4ccccc43)C2=O)cc1C (configuration not stated) do in these assays?
Pf growth 48h: 2.3µM*; Pf growth 96h: 3.7µM*; HCV inhibitor: inconclusive

How did Cc1ccc(CN2CCN(Cc3cnc(C)[nH]3)CC2CCO)cc1 (configuration not stated) do in these assays?
Pf growth 48h: -7%; VACV Venus inh: 2%; Pf growth 96h: 12µM*; NS1 inh: -3%; VACV mCherry inh: -3%; HCV inhibitor: -16%

How did CCN1CCN(c2ccc(NC(=O)c3ccc(Cl)c(S(=O)(=O)N4CCCC4)c3)cc2)CC1 do in these assays?
Pf growth 48h: 10µM*; VACV Venus inh: -19%; Pf growth 96h: inconclusive; VACV mCherry inh: 0%; HCV inhibitor: 18µM*

Results for COc1ccc(-c2c3c(=O)n(C)c(=O)n(C)c3cn2-c2ccccc2O)cc1 ?
Pf growth 48h: inconclusive; VACV Venus inh: -13%; Pf growth 96h: inconclusive; NS1 inh: -6%; VACV mCherry inh: inconclusive; HCV inhibitor: inconclusive

Results for Cc1cc(Br)cn2c(CC(C)(C)C)c(-c3cccc(Cl)c3)nc12 ?
VACV Venus inh: -3%; VACV mCherry inh: inactive

What do the screens show for `CCCCC12CN3CC(C)(CN(C1)C3c1cc(Br)ccc1O)C2=O` (configuration not stated)?
VACV Venus inh: -10%; VACV mCherry inh: -5%

How did N#Cc1c(NC(=O)CSC2=NCCS2)sc2c1CCCC2 do in these assays?
Pf growth 48h: inconclusive; Pf growth 96h: 2.3µM*; NS1 inh: -19%; HCV inhibitor: inconclusive

Results for Cc1occc1-c1nnc(SCC(=O)NC2CC2)n1C(C)C ?
Pf growth 48h: 6%; Pf growth 96h: -4%; NS1 inh: 8%; HCV inhibitor: 12%

How did COC(=O)c1ccc(/C=C/C(=O)c2ccc(OC)cc2)cc1 do in these assays?
Pf growth 48h: 10%; Pf growth 96h: -20%; NS1 inh: -17%; HCV inhibitor: inconclusive

What do the screens show for `COc1ccc(C(=O)C[n+]2cccc(C)c2)cc1`?
Pf growth 48h: -12%; VACV Venus inh: -12%; Pf growth 96h: -25%; NS1 inh: 4%; VACV mCherry inh: -14%; HCV inhibitor: 15%

How did Cc1cc(C)c2ccc3c(C)c(C)nc3c2[nH]1 do in these assays?
Pf growth 48h: 3.7µM*; VACV Venus inh: inconclusive; Pf growth 96h: -54%; VACV mCherry inh: inconclusive; HCV inhibitor: inconclusive
